Results as given in the supplement of paper PMC10849652.
The full data set covers some 7,900 targets. This sample favours those with a hit. About 0.6% of all pairs of compound and target were hits. Values without a mark were called inactive.

What was measured:
Experiment in all cases: log2 fold change, soluble protein after heating vs DMSO (PISA); higher = thermal stabilisation; K562 cells, 10 uM, 30 min; active = over 0.2 and 3.5 SD of the protein, either way, in both replicates (recomputed)
[1] = compound: C#Cc1cccc(Nc2ncnc3cc(OCCOC)c(OCCOC)cc23)c1 [erlotinib]
Method in brief: (§1)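 Soluble protein was quantified by TMTpro 16plex LC-MS/MS after channel sums were equalised. It was obtained as the supernatant after 21,000xg for 90 min from pooled aliquots of K562 cells (2×10^6 cells/mL, 10 μM compound, 30 min) heated for 3 min across 48°C-58°C and extracted in PBS with 0.5% NP-40 at 4°C. Thermal stability values are relative to control samples and come from duplicates. They are given as log2 fold changes.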

[2] = compound: C/C(=N\NC(=O)C1=CC(=CC=C1)S(=O)(=O)N2CCOCC2)/C3=C(C=CC(=C3)Cl)O
Method in brief: as §1

[3] = compound: C1=CC(=C(C=C1Cl)C2=NC3=NC=CN=C3C(=N2)NC4=CC=NC=C4)F
Method in brief: as §1

[4] = compound: C1=CC(=CC=C1C2=NC3=C(N2)C=C(C=C3)C(=O)N)OC4=CC=C(C=C4)Cl
Method in brief: as §1

[5] = compound: C1=CC2=C(C=CC(=C2)/C=C\3/C(=O)NC(=NCC4=CC=CS4)S3)N=C1
Method in brief: as §1

[6] = compound: C1=CC2=NC=CN=C2C=C1/C=C/3\C(=O)NC(=O)S3
Method in brief: as §1

[7] = compound: C1=CC=C(C=C1)C2=NC(=C(N2)C3=CC=NC=C3)C4=CC(=C(C=C4)Cl)O
Method in brief: as §1

[8] = compound: C1=CC=C2C(=C1)C3=NNC4=CC=CC(=C43)C2=O
Method in brief: as §1

[9] = compound: C1CCN(C1)C(=O)NC2=CC=CC(=C2)NC3=NC=C(C(=N3)NCCC4=CN=CN4)Br
Method in brief: as §1

[10] = compound: C1CN(CCC1(CC2=CC=C(C=C2)Cl)N)C3=NC=NC4=C3C=CN4
Method in brief: as §1

Sequence of UniProt Q86WQ0 (Q86WQ0 whole entry, looked up): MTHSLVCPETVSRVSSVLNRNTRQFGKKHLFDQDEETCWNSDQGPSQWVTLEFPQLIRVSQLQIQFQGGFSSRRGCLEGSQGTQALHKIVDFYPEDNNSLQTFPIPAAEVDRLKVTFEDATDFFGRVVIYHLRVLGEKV
Sequence of UniProt P20585 (P20585 whole entry, looked up): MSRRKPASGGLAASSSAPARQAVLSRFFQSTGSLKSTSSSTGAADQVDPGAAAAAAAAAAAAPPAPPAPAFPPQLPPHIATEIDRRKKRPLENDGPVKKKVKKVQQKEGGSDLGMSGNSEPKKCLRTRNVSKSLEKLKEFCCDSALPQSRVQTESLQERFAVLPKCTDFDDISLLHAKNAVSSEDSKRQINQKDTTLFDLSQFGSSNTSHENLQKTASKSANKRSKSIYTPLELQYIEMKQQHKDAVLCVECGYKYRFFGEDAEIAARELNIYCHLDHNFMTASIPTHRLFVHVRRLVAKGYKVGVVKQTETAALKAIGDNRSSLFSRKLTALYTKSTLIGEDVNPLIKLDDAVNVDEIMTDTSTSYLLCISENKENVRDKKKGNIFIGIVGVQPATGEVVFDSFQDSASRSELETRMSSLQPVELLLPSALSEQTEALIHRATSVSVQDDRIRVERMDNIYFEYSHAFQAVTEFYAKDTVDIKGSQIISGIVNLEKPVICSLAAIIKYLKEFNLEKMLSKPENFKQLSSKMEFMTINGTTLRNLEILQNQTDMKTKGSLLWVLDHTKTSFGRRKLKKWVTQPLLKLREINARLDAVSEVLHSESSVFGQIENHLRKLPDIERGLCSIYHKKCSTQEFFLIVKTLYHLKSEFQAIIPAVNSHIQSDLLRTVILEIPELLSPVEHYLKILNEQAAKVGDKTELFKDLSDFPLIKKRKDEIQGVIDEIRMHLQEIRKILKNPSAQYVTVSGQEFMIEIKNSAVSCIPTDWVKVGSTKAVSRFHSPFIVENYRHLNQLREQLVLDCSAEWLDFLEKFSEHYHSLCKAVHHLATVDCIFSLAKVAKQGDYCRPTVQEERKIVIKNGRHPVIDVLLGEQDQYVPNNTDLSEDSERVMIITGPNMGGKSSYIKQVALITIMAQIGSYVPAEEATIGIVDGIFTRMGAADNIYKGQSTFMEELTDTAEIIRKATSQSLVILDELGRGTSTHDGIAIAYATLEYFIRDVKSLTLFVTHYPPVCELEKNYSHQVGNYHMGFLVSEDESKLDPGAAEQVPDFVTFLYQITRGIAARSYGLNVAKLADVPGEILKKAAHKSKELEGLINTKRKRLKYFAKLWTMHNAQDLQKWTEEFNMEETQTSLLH
Sequence of UniProt Q00013 (Q00013 whole entry, looked up): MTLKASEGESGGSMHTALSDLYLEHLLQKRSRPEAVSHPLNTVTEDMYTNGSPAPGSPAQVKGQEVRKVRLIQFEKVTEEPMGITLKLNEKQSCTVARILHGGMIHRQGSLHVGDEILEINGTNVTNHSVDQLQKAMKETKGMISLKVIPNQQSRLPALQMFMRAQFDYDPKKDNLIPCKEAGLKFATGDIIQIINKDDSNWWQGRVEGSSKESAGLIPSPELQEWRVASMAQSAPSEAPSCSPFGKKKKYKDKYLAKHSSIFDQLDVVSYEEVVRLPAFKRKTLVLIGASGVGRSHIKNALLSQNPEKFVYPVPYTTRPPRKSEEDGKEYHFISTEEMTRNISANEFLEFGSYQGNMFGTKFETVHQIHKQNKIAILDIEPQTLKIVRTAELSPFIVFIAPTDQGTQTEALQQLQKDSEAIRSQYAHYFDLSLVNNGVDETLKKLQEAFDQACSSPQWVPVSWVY
Sequence of UniProt P30419 (P30419 whole entry, looked up): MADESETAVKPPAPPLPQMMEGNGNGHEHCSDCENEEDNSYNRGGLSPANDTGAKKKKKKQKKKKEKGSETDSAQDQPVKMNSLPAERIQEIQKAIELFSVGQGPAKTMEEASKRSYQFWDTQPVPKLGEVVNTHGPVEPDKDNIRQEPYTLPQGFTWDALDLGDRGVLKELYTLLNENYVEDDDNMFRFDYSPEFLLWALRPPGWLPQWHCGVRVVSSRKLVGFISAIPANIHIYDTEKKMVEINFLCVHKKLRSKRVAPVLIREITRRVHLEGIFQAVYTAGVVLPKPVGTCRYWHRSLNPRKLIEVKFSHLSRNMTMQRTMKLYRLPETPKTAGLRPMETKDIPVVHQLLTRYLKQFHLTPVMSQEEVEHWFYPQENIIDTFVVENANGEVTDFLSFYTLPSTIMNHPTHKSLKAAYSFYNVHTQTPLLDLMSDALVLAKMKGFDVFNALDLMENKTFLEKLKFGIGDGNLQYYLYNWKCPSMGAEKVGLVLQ
Sequence of UniProt O00566 (O00566 whole entry, looked up): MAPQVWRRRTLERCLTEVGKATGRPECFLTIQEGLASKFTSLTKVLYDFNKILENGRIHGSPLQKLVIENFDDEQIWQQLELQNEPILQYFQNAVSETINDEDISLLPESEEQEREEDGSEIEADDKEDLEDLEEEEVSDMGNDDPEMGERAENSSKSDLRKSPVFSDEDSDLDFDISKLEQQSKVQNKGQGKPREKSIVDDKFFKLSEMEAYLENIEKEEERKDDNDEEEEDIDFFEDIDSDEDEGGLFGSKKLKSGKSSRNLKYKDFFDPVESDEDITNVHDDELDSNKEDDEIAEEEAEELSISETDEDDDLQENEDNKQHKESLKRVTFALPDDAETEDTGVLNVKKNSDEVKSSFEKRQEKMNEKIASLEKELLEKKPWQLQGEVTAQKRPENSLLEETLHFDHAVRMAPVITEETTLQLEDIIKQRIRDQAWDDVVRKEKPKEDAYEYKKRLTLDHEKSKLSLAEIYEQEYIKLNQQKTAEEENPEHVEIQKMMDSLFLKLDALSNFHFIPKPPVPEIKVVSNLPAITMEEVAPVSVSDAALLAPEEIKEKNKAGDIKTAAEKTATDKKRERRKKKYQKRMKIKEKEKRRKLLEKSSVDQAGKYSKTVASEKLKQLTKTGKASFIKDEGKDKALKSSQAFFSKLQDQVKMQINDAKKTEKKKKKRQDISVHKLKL
Sequence of UniProt Q9BPX3 (Q9BPX3 whole entry, looked up): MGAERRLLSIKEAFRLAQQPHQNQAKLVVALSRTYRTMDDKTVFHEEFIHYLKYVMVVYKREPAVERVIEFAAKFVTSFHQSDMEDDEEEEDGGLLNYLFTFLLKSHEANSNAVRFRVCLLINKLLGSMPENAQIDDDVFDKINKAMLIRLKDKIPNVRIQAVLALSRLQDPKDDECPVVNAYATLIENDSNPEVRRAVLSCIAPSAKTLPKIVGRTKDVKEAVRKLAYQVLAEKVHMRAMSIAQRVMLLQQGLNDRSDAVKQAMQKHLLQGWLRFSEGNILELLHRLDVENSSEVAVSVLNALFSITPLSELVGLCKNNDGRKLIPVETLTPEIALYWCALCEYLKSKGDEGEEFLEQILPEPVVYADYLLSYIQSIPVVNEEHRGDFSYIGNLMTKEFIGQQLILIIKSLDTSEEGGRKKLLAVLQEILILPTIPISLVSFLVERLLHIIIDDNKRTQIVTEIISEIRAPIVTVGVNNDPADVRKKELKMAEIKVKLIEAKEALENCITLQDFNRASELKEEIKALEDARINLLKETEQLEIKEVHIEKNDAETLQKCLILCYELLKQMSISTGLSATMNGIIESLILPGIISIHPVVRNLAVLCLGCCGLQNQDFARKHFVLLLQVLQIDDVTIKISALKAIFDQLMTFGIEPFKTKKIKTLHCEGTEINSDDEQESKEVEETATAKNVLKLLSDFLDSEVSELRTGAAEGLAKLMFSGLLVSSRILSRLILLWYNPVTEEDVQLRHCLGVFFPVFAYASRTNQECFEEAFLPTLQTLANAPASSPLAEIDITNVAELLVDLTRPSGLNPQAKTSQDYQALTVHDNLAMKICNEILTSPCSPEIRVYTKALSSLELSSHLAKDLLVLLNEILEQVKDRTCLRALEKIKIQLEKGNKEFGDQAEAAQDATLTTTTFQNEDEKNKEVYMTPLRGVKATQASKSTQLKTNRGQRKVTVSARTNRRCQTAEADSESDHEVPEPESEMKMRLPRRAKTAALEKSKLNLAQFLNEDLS
Sequence of UniProt O00217 (O00217 whole entry, looked up): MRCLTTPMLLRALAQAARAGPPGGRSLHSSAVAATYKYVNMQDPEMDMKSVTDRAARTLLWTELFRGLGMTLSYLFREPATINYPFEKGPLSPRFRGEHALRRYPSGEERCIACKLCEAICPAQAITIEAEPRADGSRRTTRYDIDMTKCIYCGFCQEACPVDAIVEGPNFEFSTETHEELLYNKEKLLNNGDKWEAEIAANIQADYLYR
Sequence of UniProt Q9UMY1 (Q9UMY1 whole entry, looked up): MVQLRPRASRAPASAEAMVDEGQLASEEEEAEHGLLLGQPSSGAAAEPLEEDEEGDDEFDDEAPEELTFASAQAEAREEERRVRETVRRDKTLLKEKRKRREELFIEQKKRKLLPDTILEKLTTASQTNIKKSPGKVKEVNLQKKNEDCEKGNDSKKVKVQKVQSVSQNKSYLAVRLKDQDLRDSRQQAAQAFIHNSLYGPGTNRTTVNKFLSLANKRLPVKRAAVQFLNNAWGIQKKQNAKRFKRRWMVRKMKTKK
Sequence of UniProt Q8N5F7 (Q8N5F7 whole entry, looked up): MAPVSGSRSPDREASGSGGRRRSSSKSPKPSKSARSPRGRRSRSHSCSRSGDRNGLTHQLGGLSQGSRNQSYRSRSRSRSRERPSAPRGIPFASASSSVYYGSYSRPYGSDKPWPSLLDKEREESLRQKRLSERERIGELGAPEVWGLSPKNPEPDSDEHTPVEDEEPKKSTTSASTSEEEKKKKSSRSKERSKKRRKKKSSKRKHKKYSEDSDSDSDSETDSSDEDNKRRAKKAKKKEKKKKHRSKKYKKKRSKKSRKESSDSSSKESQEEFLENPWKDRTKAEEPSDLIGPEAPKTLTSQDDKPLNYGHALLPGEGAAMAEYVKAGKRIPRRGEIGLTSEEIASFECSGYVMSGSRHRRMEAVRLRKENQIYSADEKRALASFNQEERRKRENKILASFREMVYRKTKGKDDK
Sequence of UniProt Q8WVJ2 (Q8WVJ2 whole entry, looked up): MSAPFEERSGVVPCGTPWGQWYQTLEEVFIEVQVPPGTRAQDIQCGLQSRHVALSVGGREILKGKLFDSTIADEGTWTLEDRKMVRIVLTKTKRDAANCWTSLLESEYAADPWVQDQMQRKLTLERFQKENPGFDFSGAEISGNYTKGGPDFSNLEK

Row | Target | log2 fold change [1] | log2 fold change [2] | log2 fold change [3] | log2 fold change [4] | log2 fold change [5] | log2 fold change [6] | log2 fold change [7] | log2 fold change [8] | log2 fold change [9] | log2 fold change [10]
1 | OXSM (UniProt Q9NWU1) | -0.079 | 0.024 | 0.005 | 0.055 | -0.052 | -0.001 | 0.053 | -0.034 | -0.042 | 0.019
2 | NOL7 (UniProt Q9UMY1) | -0.151 | -0.208 | -0.728 (active) | 0.005 | -0.179 | 0 | -0.071 | -0.058 | 0.045 | -0.189
3 | NMT1 (UniProt P30419) | -0.002 | 0.001 | 0.039 | -0.009 | -0.01 | 0.07 | -0.002 | 0.05 | 0.036 | -0.363 (active)
4 | MPHOSPH10 (UniProt O00566) | -0.079 | -0.005 | -0.412 | -0.023 | 0.031 | 0.061 | 0.07 | -0.004 | 0.024 | -0.023
5 | PAFAH1B3 (UniProt Q15102) | 0.028 | 0.091 | 0.029 | 0.017 | 0.148 | -0.038 | 0.085 | 0.061 | -0.058 | 0.032
6 | NCAPG (UniProt Q9BPX3) | -0.007 | 0.114 | 0.013 | -0.03 | 0.005 | 0.002 | 0.027 | 0.043 | -0.044 | -0.104
7 | NUDT1 (UniProt P36639) | 0.164 | -0.018 | 0.135 | -0.068 | 0 | -0.032 | 0.055 | 0.187 | -0.009 | 1.01 (active)
8 | NAA11 (UniProt Q9BSU3) | -0.023 | -0.012 | -0.033 | 0.06 | 0.158 | -0.207 | -0.023 | -0.032 | -0.108 | 0.167
9 | NCAPD2 (UniProt Q15021) | 0.029 | 0.107 | 0.005 | -0.05 | 0.024 | 0.04 | 0.013 | 0.022 | -0.001 | -0.103
10 | MRPS6 (UniProt P82932) | 0.001 | 0.006 | 0.006 | 0.088 | 0.01 | 0.112 | 0.128 | 0.079 | -0.039 | -0.093
11 | NR2C2AP isoform 2 (UniProt Q86WQ0) | 0.032 | 0.028 | -0.013 | 0.048 | 0.041 | 0.026 | -0.08 | -0.134 | -0.089 | -0.013
12 | PAAF1 (UniProt Q9BRP4) | 0.038 | 0.032 | 0.097 | 0.068 | -0.009 | 0.009 | 0.027 | 0 | 0.003 | 0.009
13 | MRPS26 (UniProt Q9BYN8) | -0.081 | 0.004 | 0.004 | 0.157 | 0.038 | 0.088 | -0.042 | 0.06 | -0.19 | 0.024
14 | OSBPL8 (UniProt Q9BZF1) | 0.243 | 0.156 | -0.212 | 0.021 | 0.005 | -0.028 | 0.077 | -0.005 | -0.048 | -0.085
15 | NDUFS8 (UniProt O00217) | 0.015 | 0.045 | 0.023 | 0.033 | 0.039 | 0.027 | 0.029 | 0.007 | 0.014 | 0.035
16 | MRPS31 (UniProt Q92665) | 0.003 | 0.001 | -0.032 | 0.105 | -0.004 | 0.023 | 0.048 | 0.064 | 0.003 | -0.066
17 | NQO1 (UniProt P15559) | -0.064 | 0.037 | 0.089 | -0.002 | -0.06 | -0.005 | -0.014 | 0.269 (active) | -0.015 | 0.065
18 | NOP2 isoform 4 (UniProt P46087) | -0.17 | -0.261 | -0.349 | -0.064 | -0.045 | 0.272 | -0.255 | 0.078 | 0.023 | 0.006
19 | NSMCE4A (UniProt Q9NXX6) | -0.044 | 0.028 | -0.002 | 0.072 | 0.182 | -0.138 | -0.031 | -0.192 | 0.056 | 0.117
20 | NKAP (UniProt Q8N5F7) | 0.029 | 0.023 | -0.041 | 0.041 | -0.189 | -0.047 | -0.085 | -0.051 | -0.064 | -0.007
21 | NEU1 (UniProt Q99519) | 0.001 | -0.05 | -0.027 | 0.101 | 0.003 | 0 | -0.018 | -0.011 | 0.012 | -0.047
22 | MT-ND4 (UniProt P03905) | 0.152 | -0.077 | 0.053 | -0.028 | -0.026 | 0.044 | -0.009 | 0.078 | -0.007 | -0.036
23 | OGFR (UniProt Q9NZT2) | 0.009 | 0.207 | -0.011 | 0.107 | 0.131 | -0.157 | 0.027 | -0.085 | 0.028 | -0.132
24 | NA, A0A096LPI6 | -0.009 | -0.009 | 0.047 | 0.02 | -0.051 | 0.04 | 0.023 | -0.004 | 0.008 | 0.035
25 | NUDCD2 (UniProt Q8WVJ2) | 0.054 | -0.003 | 0.019 | -0.071 | 0.025 | 0.018 | -0.014 | 0.012 | -0.107 | -0.08
26 | MSH3 (UniProt P20585) | 0.009 | 0.031 | 0.068 | 0.017 | 0.017 | 0.03 | 0.004 | -0.039 | 0.008 | -0.045
27 | NMNAT1 (UniProt Q9HAN9) | 0.033 | -0.145 | -0.302 | -0.111 | -0.032 | 0.03 | -0.102 | -0.008 | 0.157 | -0.046
28 | MPP1 (UniProt Q00013) | 0.083 | 0.098 | 0.027 | 0.016 | 0.004 | -0.001 | 0.012 | 0.033 | -0.048 | -0.019
